Experimental data reported in PubChem BioAssay (NCI).
Compounds without any hit were thinned out: in the full panel of roughly 79,000, 15% have a hit. Unmarked numbers belong to inactive results. Calls of active or inactive are those of the source. Rule as the data show it: active = growth inhibition above about 70%; inactive = the rest.

Columns and labels:
[1] = NCI Yeast Anticancer Drug Screen. Data for the rad50 strain (AID 155);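 also: 0% = growth of vehicle-only cultures of the same strain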; settings: S. cerevisiae rad50 strain growth inhibition; at 50.0 µM; active compounds read high
Outline: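 Inhibition values express reduced yeast growth in compound-treated cultures relative to vehicle-treated controls.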

[2] = NCI Yeast Anticancer Drug Screen. Data for the mec2-1 strain (AID 157); settings: S. cerevisiae mec2-1 strain, at 50.0 µM, active compounds read high
Outline: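 Using mec2-1 yeast: add compound, measure growth, express inhibition versus vehicle-treated cultures.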

[3] = NCI Yeast Anticancer Drug Screen. Data for the sgs1 mgt1 strain (AID 161);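 also: 0% = growth of cultures given vehicle only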; settings: S. cerevisiae sgs1 mgt1 strain, at 50.0 µM, active compounds read high
Outline: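 Compounds are added to genetically altered yeast, and growth is compared with cultures given vehicle alone to give percent inhibition.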

[4] = NCI Yeast Anticancer Drug Screen. Data for the cln2 rad14 strain (AID 165);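 also: 0% = growth equal to vehicle treated cultures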; settings: S. cerevisiae cln2 rad14 strain, at 50.0 µM, active compounds read high
Outline: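 Yeast strain cln2 rad14, bearing defects in cell cycle control and DNA repair, serves as the test system; values reflect growth inhibition compared with vehicle.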

[5] = NCI Yeast Anticancer Drug Screen. Data for the bub3 strain (AID 167); settings: S. cerevisiae bub3 mutant strain, at 50.0 µM, active compounds read high
Outline: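 Steps: expose the mutant yeast strain to compound; grow alongside vehicle-treated cultures; measure growth; express inhibition against the vehicle cultures.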

[6] = NCI Yeast Anticancer Drug Screen. Data for the mlh1 rad18 strain (AID 175); settings: S. cerevisiae mlh1 rad18 strain growth inhibition; at 50.0 µM; active compounds read high
Outline: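 Steps: expose repair-defective yeast to compound; measure growth; express inhibition against vehicle-treated controls.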

| Compound | growth inhibition [1] | growth inhibition [2] | growth inhibition [3] | growth inhibition [4] | growth inhibition [5] | growth inhibition [6] |
| --- | --- | --- | --- | --- | --- | --- |
| CC(=O)[C@H]1CC[C@@H]2[C@]1(C)CC1OC13[C@@]21C=C[C@@]2(CC(=O)CC[C@]32C)C2C(=O)OC(=O)C21 (stereo partly drawn) | 17.6% | 4.45% | 40.8% | 18.5% | 3.95% | 22.9% |
| CCOC(=O)/C(C#N)=C/Nc1c(C)n(C)n(-c2ccccc2)c1=O | 0.95% | 10.3% | 6.75% | 16.4% | -0.85% | 13.6% |
| O=C(O)c1ccc(OS(=O)(=O)c2ccccc2)cc1 | 26.5% | 8.1% | 39.7% | 22.4% | 46.9% | 16.3% |
| O=C(O)/C=C\CCCCC(=O)O | 35.4% | 0.95% | 15.1% | 6.75% | 13.8% | 37.5% |
| COc1ccc(-n2cc3c(=O)nccc-3c3ccccc32)cc1OC | -9.3% | -12.8% | 1.2% | -10.6% | -18.6% | -0.6% |
| Cc1c(-c2coc(-c3ccc(Cl)cc3)n2)c(=O)n(-c2ccccc2)n1C | -7.85% | -43.2% | -22.1% | -9.9% | 7.4% | -6.6% |
| Oc1ccc(Cl)cc1/C=N\N=C\c1cc(Cl)ccc1O | -50.3% | -1.1% | 5.75% | -36.1% | 3.15% | 8.85% |
| COc1ccc(OC)c(C(O)P(=O)(c2ccccc2)c2ccccc2)c1 (stereo not drawn) | 12.5% | 1.65% | 31.4% | 12.2% | 27.1% | 27.2% |
| Cc1cc(=O)[nH]c(NNC(=S)NC2CCCCC2)n1 | -17.4% | -41.8% | 10.9% | 2.85% | -28.4% | -18.6% |
| CC1(C)CC(NC(=O)C(C)(C)Oc2ccc(Cl)cc2)CC(C)(C)N1 | 32.5% | 6% | 25.9% | -12% | 9.15% | 25.8% |
| COc1ccc(NS(=O)(=O)c2ccc(N=Cc3c4ccccc4nc4ccccc34)cc2)nn1 | 96.8% (active) | 95.5% (active) | 91.6% (active) | 79.9% (active) | 93.5% (active) | 90.8% (active) |
| Cc1nc2sc(CCl)nn2c(=O)c1Cl | 16.1% | 34% | 14.6% | 17.9% | 21.2% | 10.8% |
| CN=C(N)SCCSC(N)=NC | -12.3% | -18.2% | 0.25% | -13.5% | 11.5% | -5.15% |
| CCOCC(Cl)C(OCC)OCC (stereo not drawn) | 0.45% | 6.5% | -5.4% | -20.1% | 2.85% | -1.1% |
| CNc1ccc(Br)cc1[N+](=O)[O-] | -22.2% | -22.7% | -12.9% | -0.2% | -26.7% | -15.4% |
| C1CC(CCN2CCOCC2)CCN1 | -16.4% | -46.6% | -17.3% | 9.8% | -2.7% | -8.45% |
| CCc1occc(=O)c1O | 16.6% | -6.95% | -1.75% | 1.75% | 16.8% | -9.1% |
| CC(=O)Oc1ccc2ccccc2c1CN(C(C)=O)c1ccc(C)cc1 | -7.45% | -22.7% | -10.1% | -19.4% | 1.7% | -28.4% |
| Cc1cc(=O)n(-c2ccccc2)c(=O)n1-c1nc2ccccc2[nH]1 | 19% | -8.4% | 14.7% | 3.65% | -4.35% | 32% |

| Compound | growth inhibition [1] | growth inhibition [2] | growth inhibition [3] | growth inhibition [4] | growth inhibition [5] | growth inhibition [6] |
| --- | --- | --- | --- | --- | --- | --- |
| O=CC1(CCc2ccccc2)NC(=O)NC1=O (stereo not drawn) | 5.3% | 11.2% | 2.55% | -18.9% | -0.4% | 1.25% |
| c1ccc(-c2[nH]nc3nc4c(nc23)CCCC4)cc1 | 7.4% | -5.3% | -5.1% | -32.9% | -33% | 6.6% |
| Cc1cnc2[nH]c(-c3ccc(Cl)cc3)cc(=O)c2c1 | -5.65% | -21.6% | -31.9% | -31.4% | -32% | -52.1% |
| N#C/C(=N/Nc1nc[nH]c1C(N)=O)C(=O)Nc1ccccc1 | 8.6% | 20.9% | 16.6% | -0.1% | -0.6% | 26.1% |
| O=NN(C(=O)NCCCl)c1[nH]c(=O)ncc1I | -8.65% | -9.7% | -13.9% | -25.2% | 3.05% | -6.1% |
| CNC(=O)OCc1c(COC(=O)NC)c(C)n(-c2ccc3c(c2)OCO3)c1C | -3.2% | -6.95% | 19.2% | -0.45% | 1.35% | -40.3% |
| CC1=CC2OC3C(OC(=O)c4ccccc4)C(OC(=O)c4ccccc4)C(C)(C2(COC(=O)c2ccccc2)CC1)C31CO1 (stereo not drawn) | 6.3% | -3.1% | 1.55% | 7.8% | 4.85% | 17.7% |
| Cc1cc2c(=O)cc(-c3ccc(F)cc3)oc2c(C(=O)O)c1C | -19.1% | -1.1% | -5.6% | 17.4% | -4.4% | 33.3% |
| CC1([N+](=O)[O-])C(=O)C2(N3CCCC3)CCCC2C1c1ccccc1 (stereo not drawn) | 0.5% | 8.4% | -10.9% | -2.25% | 8.3% | -9.35% |
| CC(C)OC(=S)SCC(=O)c1ccc(-c2ccccc2)cc1 | 1.7% | 17.5% | 21.3% | -2.45% | 30.9% | 8.75% |
| S=c1nc[nH]c2c1CNC2 | -8.2% | 10.9% | -5.4% | 1.7% | 5.25% | -6.15% |
| COc1ccc(-c2c3c(nc4nc(SCC(=O)c5ccc(Br)cc5)nc(N)c24)CCCC3)cc1OC | 0.05% | -17.2% | -27.9% | -0.55% | -16.6% | 9.65% |
| O=C(Nc1ccccc1)Nc1ccc(-c2ccccc2)cc1 | 13.7% | 14.1% | 13.1% | 5.7% | 37.6% | 3.5% |
| O=[n+]1c2c(n([O-])c3cc(Cl)c(Cl)cc31)CCC2 | 25.4% | -2.4% | 22.9% | 5.05% | 4% | 28.4% |
| NC(=O)c1ccc(=S)[nH]c1 | -8% | -12.7% | -7.55% | -27.1% | -6.1% | 14.7% |
| O=C(CNc1ccccn1)Nn1cnc2ccc(S(=O)(=O)Nc3ccccn3)cc2c1=O | 32.2% | 28% | 39.4% | -1.1% | 25.6% | 22.6% |
| CSC(N)=NC1CCCCC1 | -7.35% | 0.1% | -6.05% | -30.4% | 35.9% | 6.15% |
| CC(=N/O)/C(C)=C/c1ccccc1 | 10.1% | 7.3% | 1.4% | 8.4% | 6.25% | 2.7% |
| COc1ccc(Cc2nc3c([nH]2)c(=O)n(C)c(=O)n3C)cc1 | -0.05% | -14.1% | 0.05% | -50.8% | 1.2% | 1.2% |
